# The list is not random: actives were taken first. Their share in the collection is about 14%.
# FBPA Giardia inh: qHTS Assay for Inhibitors of Fructose-1,6-bisphosphate Aldolase from Giardia Lamblia | AID 2451, 2010 | Potency, µM (top dose mostly 59.6 µM), inactives show top-dose activity, negative = inhibition, hits mostly inhibitors | A8B2U2 | purified Giardia FBPA | 0.71% of 290,000 active; also: potency is read from the fitted curve at half-maximal effect; % is scaled to controls: 0 for no effect and ±100 for the full control effect; nearly all actives have a fitted effect of over 55% in size
# Target sequence (A8B2U2 whole entry, looked up): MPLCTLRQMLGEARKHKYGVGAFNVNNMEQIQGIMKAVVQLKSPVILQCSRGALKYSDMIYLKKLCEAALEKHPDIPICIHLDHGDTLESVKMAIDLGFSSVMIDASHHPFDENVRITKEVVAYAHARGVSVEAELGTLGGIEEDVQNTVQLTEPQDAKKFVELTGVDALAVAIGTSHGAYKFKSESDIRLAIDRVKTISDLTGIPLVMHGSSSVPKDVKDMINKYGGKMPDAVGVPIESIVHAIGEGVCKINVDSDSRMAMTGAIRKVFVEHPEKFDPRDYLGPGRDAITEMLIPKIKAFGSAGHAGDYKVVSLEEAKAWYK
#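 40 nM FBPA preincubated 10 min at RT with compound (up to 57.5 uM final), then substrate plus GAPDH/TPI/NAD/arsenate coupling and diaphorase/resazurin added. Fluorescence read after 20 min at RT, 525/598 nm.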
# Shiga toxin inh: A qHTS for Small Molecule Inhibitors of Shiga Toxin | Vero cells, Shiga toxin protein synthesis inhibition reporter | AID 2315, 2010 | 9.2% of 290,000 active | inhibition, % at 38.7 µM; in the data active = inhibition mostly above about 28%, no sharp cut-off; inactive = mostly below about 43%; also: 0% is about no effect
# LmPK inh: qHTS Assay for Inhibitors of Leishmania Mexicana Pyruvate Kinase (LmPK); 0.37% of 290,000 active; AID 1721, 2009; Potency, µM (titrated, usually from 57.5 µM), for the others: top-dose activity change, negative = inhibition, actives largely listed as inhibitors; purified LmPK, Kinase-Glo ATP luminescence, 1 h; also: potency is read from the fitted curve at half-maximal effect; % is scaled to controls: 0 for no effect and ±100 for the full control effect
#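 0.1 nM LmPK, 0.5 mM PEP, 0.1 mM ADP; 50 mM imidazole pH 7.2, 7 mM MgCl2, 50 mM KCl; 1 h RT. Kinase-Glo luminescence readout, normalized to no-enzyme (full inhibition) and uninhibited wells.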
# Cycloheximide cs: Cycloheximide Counterscreen for Small Molecule Inhibitors of Shiga Toxin; cell reporter, cycloheximide protein synthesis inhibition counterscreen; AID 2314, 2010; max response, %; 12% of 300,000 active; in the data active = max response mostly above about 13%, no sharp cut-off; inactive = mostly below about 14%; also: read at 38.3 µM for the half of the compounds with a filed dose; 0% is about no effect
# NS1 inh: qHTS Assay for Inhibitors of Influenza NS1 Protein Function; Potency, µM (highest dose often 46.1 µM), without a hit: at the top dose activity, positive = more growth; 0.4% of 270,000 active; AID 2326, 2010; calls by dose curve; also: potency is read from the fitted curve at half-maximal effect; actives are rising curves; nearly all actives have a fitted effect of over 50% in size
#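 A cell-based growth assay was used: compounds that relieve NS1-induced slow growth of budding yeast raise OD600. Assay medium was yeast nitrogen base with ammonium sulphate and -URA supplement, pH 6.0, with 2% galactose.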
# * marks the source's active call; other numbers are inactive results; ? = inconclusive; / = no result given; [ ] = dose if it differs, or a comment. Unless noted, calls follow the shape of the dose curve; as a rule, active = well fitted curve in the direction sought with a large enough effect; inconclusive = small, poorly fitted or top-dose-only effect, or another doubt; inactive = no such curve, though single readings can be large; an effect the other way counts as inactive or inconclusive.
SMILES,FBPA Giardia inh,Shiga toxin inh,LmPK inh,Cycloheximide cs,NS1 inh
COc1ccc(C2=NNC(c3cccnc3)=Nc3ccc(OC)cc32)cc1,5%,-11,7%,3,/
CCCN1CCN(CCCNC(=O)c2ccc(CS(=O)c3ccccc3C)o2)CC1 (configuration not stated),/,-11,-13%,-10,0%
Cc1ccc(CN2CCN(CCC(C)C)C(CCO)C2)s1 (configuration not stated),4%,-18,-8%,1,-3%
COc1ccc(N=Cc2c(O)ccc3ccccc23)cc1,?,25,0%,12,-3%
Cc1nonc1C1CCCN1C(=O)c1cc(COc2ccc(F)cc2F)on1 (configuration not stated),1%,103*,-3%,41*,-4%
COCCNc1nc(-c2ccccc2OC)nc2ccccc12,-4%,/,/,/,/
CN1CCN(C(=O)/C=C/c2ccc(Cl)cc2)CC1,4%,33,3%,24*,/
O=C(c1ccc(Cl)c(S(=O)(=O)N2CCCCC2)c1)N1CCN(Cc2ccccc2)CC1,/,-16,-5%,-4,17%
C[C@@](N)(Cc1c[nH]c2ccccc12)C(=O)O,/,/,/,/,-7%
CCNC1=C(Cl)C(=O)c2ccccc2C1=O,?,-1,19%,3,?
O=C(Nc1ccc(F)cc1)c1c(Cl)nc2ccccn12,-5%,73*,-3%,31*,-4%
O=C(Oc1ccc(-c2cnc3ccccc3n2)cc1)c1cc([N+](=O)[O-])ccc1Cl,1%,83*,2%,48*,-2%
COc1ccc(CNC(=O)C2CCN(S(=O)(=O)c3c(C)noc3/C=C/N(C)C)CC2)cc1,/,-2,10%,-2,?
C=CCn1c(-c2ccccc2)c[nH]c1=S,-19%,78*,13µM*,50*,?
Cc1cccnc1NC(=O)c1ccc2nc(N)sc2c1,-1%,73*,3%,28*,0%
O=C(Cn1cc(C(F)(F)F)cc(Cl)c1=O)NCc1ccccc1,7%,73*,6%,44*,-1%
O=C(Cn1cc([N+](=O)[O-])cn1)Nc1ccccn1,1%,-23,-3%,-1,2%
COc1ccc(NC(=S)NC(=O)C2CCC2)cc1,/,43*,-5%,40*,-21%
NC(=O)c1ccc(NC(=S)NCc2ccco2)cc1,1%,39,-3%,11*,/
Cc1nn(C(C)C(=O)N2CCCC2)c(=O)c2nn(-c3ccccc3)c(C)c12 (configuration not stated),/,-2,-15%,-1,1%
C=CCN1CC[C@]23CCCCC2[C@H]1Cc1ccc(O)cc13 (some centres not stated),-2%,/,/,/,-5%
CCOC(=O)N/N=C\c1ccc(OC/C=C/c2ccccc2)c(OC)c1,/,22,5%,12,-21%
CC(=O)Nc1ccc(Cc2nc3ccccc3[nH]2)cc1,-15%,-3,1%,-3,-1%
CC(=O)c1cccc(NC(=S)NC(=O)c2ccc(Br)cc2)c1,?,32,0%,32*,14%
CNC(=O)[C@@]1(C)C=C[C@@H](Cc2ccccc2)N1C(=O)OC,-1%,50,4%,22*,-5%
SMILES,FBPA Giardia inh,Shiga toxin inh,LmPK inh,Cycloheximide cs,NS1 inh
CCOC(=O)c1nc(-c2ccccc2)sc1C(C)=O,3%,15,-2%,20*,0%
O=C(O)c1cc(-c2ccc3c(c2)OCCO3)n[nH]1,-4%,-13,-19%,-2,0%
O=C(NN=C1CCCCCCC1)c1ccccn1,?,39,-2%,23*,-2%
CCCOC(=O)Nc1ccc(C(N)=O)cc1,6%,19,-2%,24*,-12%
COc1ccccc1-c1cc(C(=O)Nc2ccc(F)cc2F)no1,0%,39,2%,7,-13%
O=C(Sc1cccc2cccnc12)c1ccc(F)cc1,?,28,-1%,10,/
NNC(=O)c1ccc2ccccc2n1,-11%,30,3%,5,/
CN=c1scc(-c2cccs2)n1/N=C/c1ccccc1O,21%,-19,?,-13,6%
Cc1nn(CC(=O)NCc2ccco2)c(C)c1[N+](=O)[O-],2%,-21,4%,1,4%
O=C1C(=O)N(CCN2CCOCC2)C(c2ccncc2)/C1=C(/O)c1ccc2c(c1)OCO2 (configuration not stated),-1%,22,-4%,-2,-3%
CC(C)c1ccc(COc2ccc(C(=O)N3CCOCC3)cc2)cc1,-1%,70,1%,16*,1%
Cc1cc(NC(=O)c2cccc(Oc3ccccc3)c2)n[nH]1,-5%,91*,10%,29*,1%
Cc1nc2cc(-c3ccsc3-n3c(C)ccc3C)[nH]n2c(=O)c1Cl,?,-1,3%,-4,3%
O=C1NC(=O)/C(=C/c2ccc(O)cc2)S1,11%,75*,-5%,36*,-5%
Cc1ccc2nc3n(c(=O)c2c1)CCCCC3,-9%,53*,1%,31*,6%
Cc1nnc(NC(=O)c2sc3nc(-c4cccs4)cc(C(F)(F)F)c3c2N)s1,10%,57*,5%,41*,8%
C[C@@H]1O[C@H]2C3=C(C(=O)[C@H]4O[C@@H]4[C@H]3O)[C@@H]1[C@@H]1[C@@H](C)OC=C3[C@H](O)[C@H]4O[C@@H]4/C(=N\OCc4ccccc4)[C@]312,-3%[12.9 µM],/,/,/,/
CCCCCC(=O)NC(=S)Nc1cccc(C(C)=O)c1,-1%,32*,1%,23*,1%
COc1cccc(C(=O)Nc2ccc(NC(=O)Cc3ccccc3)cc2)c1,6%,-9,-4%,-3,12%
CC(C(=O)NCc1ccco1)n1cc(C(=O)c2ccco2)c2ccccc21 (configuration not stated),-2%,-3,-2%,15*,0%
CCn1c(=O)c2cc(C(=O)N3CCN(C)CC3)sc2c2ccccc21,-1%,11,-1%,1,3%
CN(C(=S)NC(=O)c1ccc(Cl)cc1)C1CCCCC1,18%,72*,-4%,50*,3%
C=CCSc1nnc(-c2ccccc2N=Cc2c(C)[nH]n(-c3ccccc3)c2=O)c(=O)[nH]1,-15%,56,0%,23*,-72%
O=C(CSc1nnc(Cc2ccccc2)o1)c1ccccc1,0%,24,-2%,32*,-1%
COc1cc(NC(=O)c2cccs2)c(OC)cc1NC(=O)CCC(=O)Nc1ccc(C)cc1,-6%,3,0%,1,8%
O=C(NCc1ccccc1)c1ccc(F)c(F)c1,0%,-5,6%,8,0%
